From PubChem BioAssay
Tg IFNy HTS: T. gondii growth inhibition under IFN-gamma. Toxoplasma gondii growth in IFN-gamma-treated host cells; hits give low values. activity change, negative = inhibition, % (test concentration not listed). actives 3.8% (n = 69,000); in the data active = activity change below about -70%, passing the limit was not always enough;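 also: host cells are HeLa cells infected with Toxoplasma gondii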
Each line names hits and unclear results; the compound was inactive in the other large screens; ! = not confirmed by another sample. Shown is part of a subset that was picked to be rich in hits.

CC(C)c1nccc(CN2CCC(CNS(C)(=O)=O)C2)n1 (stereo not given)	none
O=C(CCC1Nc2c3ccccc3nc(=S)n2C1=O)NC1CCCC1 (stereo not given)	none
O=C1Nc2cc(Cl)ccc2Oc2ccccc21	none
Clc1cccc(CN2CCN(Cc3ncc[nH]3)CC2)c1	none
COc1cc(NC(=O)Cn2c(=O)ccc3cc(S(=O)(=O)N4CCC(C)CC4)ccc32)cc(OC)c1	none
CCOC(=O)c1nc(NCCOC)c2ccccc2n1	none
Cc1cc(C)n2ncc(CN3CCC(Cc4noc(C5CC5)n4)CC3)c2n1	none
CC(C)N=c1cc2n(-c3ccc(Cl)cc3)c3ccccc3nc-2cc1Nc1ccc(Cl)cc1	Tg IFNy HTS -71!
Cc1ccc(C2c3[nH]c4ccccc4c3CCN2C(=O)CCc2ccccc2)cc1 (stereo not given)	Tg IFNy HTS -80
O=C(Nc1cc(F)cc(F)c1)N1CCCC2(C1)Nc1cccnc1NC2=NC1CCCC1 (stereo not given)	Tg IFNy HTS -86
COC(=O)c1c(NCc2ccc(OC)c(OC)c2)c2cccc(Cl)c2[nH]c1=O	none
Cn1nnnc1SCC(=O)N1CCOCC1	none
O=C(c1cc2cccnc2n(Cc2ccccc2F)c1=O)N1CCN(c2ccc(F)cc2)CC1	Tg IFNy HTS -83.1
Cc1nc2ccc(C(F)(F)F)cc2nc1C	none
Cn1nnc2cc(C(=O)N3CCC4(CCCO4)CC3)cnc21	none
O=C(Cc1cccnc1)N1CCCC2(CCN(C(=O)c3ccco3)C2)C1 (stereo not given)	none
Cc1ccc(CN2C[C@@H]3c4nc(N(C)C)ncc4CS(=O)(=O)[C@H]3C2)cc1	none
COc1cc(-c2c(-c3ccccc3)ncn2CC(N)=O)c(OC)cc1SC	none
CC(=O)Nc1cccc(-c2cc(C(=O)NC3CC3)ccn2)c1	none
Cc1oc(-c2ccc(C(=O)NCc3cccs3)cc2)nc1CN1CCN(c2ccccc2)CC1	none
CN1CCN(CCn2cnc(-c3ccccc3)c2-c2cnc[nH]2)CC1	none
Cc1ccoc1C(=O)N1CCOCC1c1csc(-c2ccccc2)n1 (stereo not given)	none
Cn1cnc2c1C(C(=O)O)CN(C(=O)c1ccc3c(c1)OCO3)C2 (stereo not given)	none
Cc1cc(I)ccc1Nc1c(C(=O)NOCC2CC2)cc(F)c(F)c1F	Tg IFNy HTS -82
Cc1ccccc1CCNC(=O)c1ccc(-c2nc(CN3CCN(c4ccccc4)CC3)c(C)o2)cc1	Tg IFNy HTS -71
CCC(=O)N1CCCC(c2cnc(Nc3nccs3)cn2)C1 (stereo not given)	none
Cc1ccc(-c2nc(Cn3nnc(-c4nc(-c5ccc6c(c5)OCO6)no4)c3C)c(C)o2)cc1	none
Cc1ccc2c(c1)CCCN2CCn1c(=O)[nH]c2ccc(C)cc2c1=O	Tg IFNy HTS -82
COc1ccc2c(c1)CCC1C2CCC2(C)C(=O)CCC12 (stereo not given)	none
O=C(NC1CCN(Cc2ccccc2)CC1)c1csc(-c2ccc(N3CCCC3)nc2)n1	Tg IFNy HTS -85
CNC(=O)CN1CCOCC2(C1)CN(C(=O)c1ccn[nH]1)CCO2 (stereo not given)	none
CC(C)(C)c1cn(C2CCN(C(=O)c3cnc4ccccc4n3)CC2)nn1	none
CCCNC(=O)[C@@H]1CCCC[C@@H]1C(=O)NCc1cc(C)oc1C(F)(F)F	none
CC(=O)NC1[C@@H](O)OC(CO)[C@@H](O)[C@H]1O (stereo not given in full)	none
CCOc1ccc(CNC(=O)c2nnn(Cc3nc(-c4cccc(C)c4)oc3C)c2C)cc1	none
COc1ccc(CCN(C)C2CCCN(c3ccnc(N)n3)C2)cc1OC (stereo not given)	none
COc1cccc2cc(C(=O)Nc3cnn(Cc4cccc(F)c4)c3)c(C)nc12	none
CC(=O)O[C@@]12CO[C@@H]1C[C@H](O)[C@@]1(C)C(=O)[C@H](O)C3=C(C)[C@@H](OC(=O)[C@H](O)[C@@H](NC(=O)OC(C)(C)C)c4ccccc4)C[C@@](O)([C@@H](OC(=O)c4ccccc4)[C@H]21)C3(C)C	Tg IFNy HTS -72!
CCC(=O)Nc1c(C)ccc2nsnc12	none
Cc1oc(-c2ccc(C(=O)NCc3ccccn3)cc2)nc1CN1CCN(c2ccccc2)CC1	none
O=C(CCC(=O)c1cccs1)c1cccs1	none
COc1ccc([C@@]2(O)CC[C@@H]3CN(C(=O)Cn4ccc(=O)[nH]c4=O)C[C@@H]32)cc1	none
CC(C)n1cnc(-c2cc(C(=O)NCC3CCCO3)c3ccccn23)c1 (stereo not given)	none
CN(C)Cc1nnc2n1CCN(Cc1cccs1)CC2	none
Cc1ccc(CC(=O)N2CCn3cc(Cn4cncn4)nc3C2)cc1	Tg IFNy HTS -74
CC(=O)NC1CCN(C(=O)c2cccc(CC3CCNCC3)c2)CC1	none
CCc1ccc(C2c3[nH]c4ccccc4c3CCN2C(=O)CSC)cc1 (stereo not given)	none
O=S(=O)(c1ccccc1)N1CCC2(CCCN(c3ccccn3)C2)C1 (stereo not given)	none
COC(C(=O)N1N=C(c2c(-c3ccccc3)c3cc(Cl)ccc3[nH]c2=O)CC1c1ccccc1)c1ccccc1 (stereo not given)	Tg IFNy HTS -102
COc1ccc(C2CN=NC23CSc2ccccc2C3=O)cc1 (stereo not given)	Tg IFNy HTS -82
CCN1CCN(CC(=O)N2CCCC(c3cc(=O)n4c(n3)CCCCC4)C2)CC1 (stereo not given)	none
Cc1cc(C)n(-c2nc(-c3ccccc3)cc(-c3ccccc3)n2)n1	none
C=CC(=O)N1C[C@H]2CCC(O)[C@H]2C1 (stereo not given in full)	none
O=C(c1cncc(-c2ccnc3[nH]ccc23)n1)N1CCCCC1	none
CCOC(=O)Cn1nnc(Cc2c(Cl)cccc2Cl)n1	none
Cc1oc(-c2cccc(Cl)c2)nc1CN(C)CC1(CO)CCOCC1	none
Cc1ccc(C)c(CNC(=O)c2ccc(-c3nc(CN4CCN(c5ccccc5)CC4)c(C)o3)cc2)c1	Tg IFNy HTS -79
O=C1c2ccccc2C(=O)N1N1C(=O)C2C3C=CC(C3)C2C1=O (stereo not given)	none
CC(=O)[C@@]1(O)CC[C@H]2[C@@H]3CCC4=CC(=O)CC[C@]4(C)[C@H]3CC[C@@]21C	none
CN(C)C(=O)N1CCc2onc(C(=O)N3CCCC3)c2C1	none
COc1ccccc1CNC(=O)CC1N=C2c3ccccc3N=C(SCc3ccc(Cl)cc3)N2C1=O (stereo not given)	none
CNc1cc(C2CCN(Cc3ccc(-c4ccccc4)cc3)CC2)nc(CN(C)C(C)=O)n1	none
CC(C)(C)Cn1c(N)nc2ccc(-c3[nH]c(C(C)(C)C)nc3-c3ccc(F)cc3)nc21	Tg IFNy HTS -83
O[C@@H]1CN(Cc2c(Cl)nc3sccn23)CC[C@H]1c1ccc2c(c1)OCO2	none
